Test results as given in PubChem BioAssay (NCI).
About 83,000 compounds went through this panel and 20% of them were active in at least one assay; those are over-represented in the sample as a whole.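 Cell lines were cultured in 96-well plates, exposed to a single compound concentration, and assessed for percent growth 48 hours later.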 Values without a mark were called inactive. Activity calls are given as the source filed them. The calls were made as follows: active = growth percent below 10; inactive = the rest.

Columns and labels:
Test in all cases: NCI-60 one-dose screen, 48 h (100 = growth as untreated, 0 = no growth, -100 = all killed)
Conditions in all cases: 10 µM
SK-MEL-2 melanoma = system: SK-MEL-2 melanoma
SN12C renal = system: SN12C renal
UO-31 renal = system: UO-31 renal
TK-10 renal = system: TK-10 renal
ACHN renal = system: ACHN renal
CAKI-1 renal = system: CAKI-1 renal
A498 renal = system: A498 renal
CCRF-CEM leukemia = system: CCRF-CEM leukemia
MOLT-4 leukemia = system: MOLT-4 leukemia
SR leukemia = system: SR leukemia
RPMI-8226 leukemia = system: RPMI-8226 leukemia
OVCAR-8 ovarian = system: OVCAR-8 ovarian
OVCAR-5 ovarian = system: OVCAR-5 ovarian
OVCAR-4 ovarian = system: OVCAR-4 ovarian
SK-OV-3 ovarian = system: SK-OV-3 ovarian
IGROV1 ovarian = system: IGROV1 ovarian
OVCAR-3 ovarian = system: OVCAR-3 ovarian
HS 578T breast = system: HS 578T breast
NCI/ADR-RES ovarian = system: NCI/ADR-RES ovarian

**Q.** Which results are given for Nc1nc2c(ncn2C2OC3COP(=O)(O)OC4C(COP(=O)(O)OC2C3O)OC(n2cnc3c(N)ncnc32)C4O)c(=O)[nH]1 (configuration not stated)?
**A.** growth (SK-MEL-2 melanoma): 115%; growth (SN12C renal): 106%; growth (UO-31 renal): 104%; growth (TK-10 renal): 112%; growth (ACHN renal): 105%; growth (CAKI-1 renal): 100%; growth (A498 renal): 5.1% (active); growth (CCRF-CEM leukemia): 97.8%; growth (MOLT-4 leukemia): 92.8%; growth (SR leukemia): 57.8%; growth (RPMI-8226 leukemia): 99.4%; growth (OVCAR-8 ovarian): 102%; growth (OVCAR-5 ovarian): 103%; growth (OVCAR-4 ovarian): 105%; growth (SK-OV-3 ovarian): 87.3%; growth (IGROV1 ovarian): 109%; growth (OVCAR-3 ovarian): 107%; growth (HS 578T breast): 105%; growth (NCI/ADR-RES ovarian): 102%

**Q.** How did the growth (SK-MEL-2 melanoma) turn out when CCc1ccc(-c2nnc(COc3ccc(-c4nc5ccc(C)cc5[nH]4)cc3OC)o2)cc1 was run?
**A.** 104%

**Q.** And the growth (SN12C renal)?
**A.** 10.7%

**Q.** What about the growth (UO-31 renal) of the same compound?
**A.** 38.2%

**Q.** And the growth (TK-10 renal)?
**A.** 55.1%

**Q.** What about the growth (ACHN renal) of the same compound?
**A.** -8.12% (active)

**Q.** And the growth (CAKI-1 renal)?
**A.** 30.3%

**Q.** And the growth (A498 renal)?
**A.** 84.1%

**Q.** What about the growth (CCRF-CEM leukemia) of the same compound?
**A.** 6.98% (active)

**Q.** What about the growth (MOLT-4 leukemia) of the same compound?
**A.** 38.6%

**Q.** And the growth (SR leukemia)?
**A.** -31.5% (active)

**Q.** What about the growth (RPMI-8226 leukemia) of the same compound?
**A.** -6.63% (active)

**Q.** What about the growth (OVCAR-8 ovarian) of the same compound?
**A.** 39.9%

**Q.** And the growth (OVCAR-5 ovarian)?
**A.** 92.4%

**Q.** And the growth (OVCAR-4 ovarian)?
**A.** -59.8% (active)

**Q.** What about the growth (SK-OV-3 ovarian) of the same compound?
**A.** 33.9%

**Q.** And the growth (IGROV1 ovarian)?
**A.** 64.4%

**Q.** And the growth (OVCAR-3 ovarian)?
**A.** 41.7%

**Q.** What about the growth (HS 578T breast) of the same compound?
**A.** 28.2%

**Q.** And the growth (NCI/ADR-RES ovarian)?
**A.** 42.1%

**Q.** With COc1cc(C2CC(=O)Nc3c2c(C)nn3-c2nc3ccccc3[nH]2)cc(OC)c1O (configuration not stated) as the compound, how does the growth (SK-MEL-2 melanoma) read?
**A.** -7.45% (active)

**Q.** And the growth (SN12C renal)?
**A.** 81.2%

**Q.** And the growth (UO-31 renal)?
**A.** 8.39% (active)

**Q.** What about the growth (TK-10 renal) of the same compound?
**A.** 37.2%

**Q.** And the growth (ACHN renal)?
**A.** 31.1%

**Q.** What about the growth (CAKI-1 renal) of the same compound?
**A.** 78.9%

**Q.** And the growth (A498 renal)?
**A.** 22.5%

**Q.** And the growth (CCRF-CEM leukemia)?
**A.** 0.819% (active)

**Q.** And the growth (MOLT-4 leukemia)?
**A.** -36% (active)

**Q.** And the growth (SR leukemia)?
**A.** 9.39% (active)

**Q.** What about the growth (RPMI-8226 leukemia) of the same compound?
**A.** 83.5%

**Q.** What about the growth (OVCAR-8 ovarian) of the same compound?
**A.** 19.9%

**Q.** And the growth (OVCAR-5 ovarian)?
**A.** 112%

**Q.** And the growth (OVCAR-4 ovarian)?
**A.** 63.8%

**Q.** What about the growth (SK-OV-3 ovarian) of the same compound?
**A.** 2.53% (active)

**Q.** What about the growth (IGROV1 ovarian) of the same compound?
**A.** 28.2%

**Q.** And the growth (OVCAR-3 ovarian)?
**A.** 20.9%

**Q.** And the growth (HS 578T breast)?
**A.** 8.42% (active)

**Q.** And the growth (NCI/ADR-RES ovarian)?
**A.** 80.6%

**Q.** For Cc1nc2scc(-c3ccc(Cl)cc3)n2c(=O)c1CCN1CCOCC1, which growth (SK-MEL-2 melanoma) is on record?
**A.** 105%

**Q.** And the growth (SN12C renal)?
**A.** 94%

**Q.** And the growth (UO-31 renal)?
**A.** 57.5%

**Q.** And the growth (TK-10 renal)?
**A.** 142%

**Q.** And the growth (ACHN renal)?
**A.** 89.4%

**Q.** And the growth (CAKI-1 renal)?
**A.** 84.6%

**Q.** What about the growth (A498 renal) of the same compound?
**A.** 119%

**Q.** And the growth (CCRF-CEM leukemia)?
**A.** 93.6%

**Q.** And the growth (MOLT-4 leukemia)?
**A.** 78.1%

**Q.** What about the growth (SR leukemia) of the same compound?
**A.** 81.4%

**Q.** And the growth (RPMI-8226 leukemia)?
**A.** 93.5%

**Q.** What about the growth (OVCAR-8 ovarian) of the same compound?
**A.** 104%

**Q.** And the growth (OVCAR-5 ovarian)?
**A.** 116%

**Q.** What about the growth (OVCAR-4 ovarian) of the same compound?
**A.** 95.1%

**Q.** And the growth (SK-OV-3 ovarian)?
**A.** 94.1%

**Q.** What about the growth (IGROV1 ovarian) of the same compound?
**A.** 79.2%

**Q.** And the growth (OVCAR-3 ovarian)?
**A.** 104%

**Q.** And the growth (HS 578T breast)?
**A.** 106%

**Q.** What about the growth (NCI/ADR-RES ovarian) of the same compound?
**A.** 108%

**Q.** Which results are given for CCC(O)c1ccc(Br)cc1NC(=O)c1cccc(Cl)c1 (configuration not stated)?
**A.** growth (SK-MEL-2 melanoma): 34%; growth (SN12C renal): 18.7%; growth (UO-31 renal): -11.6% (active); growth (TK-10 renal): 41.9%; growth (ACHN renal): 15.6%; growth (CAKI-1 renal): 7.99% (active); growth (A498 renal): 25.3%; growth (CCRF-CEM leukemia): 6.46% (active); growth (MOLT-4 leukemia): 10.1%; growth (SR leukemia): 8.25% (active); growth (RPMI-8226 leukemia): 18.2%; growth (OVCAR-8 ovarian): 13.9%; growth (OVCAR-5 ovarian): 50.4%; growth (OVCAR-4 ovarian): 24.9%; growth (SK-OV-3 ovarian): 34%; growth (IGROV1 ovarian): 10.4%; growth (OVCAR-3 ovarian): 33.8%; growth (HS 578T breast): 51%; growth (NCI/ADR-RES ovarian): 5.46% (active)

**Q.** Which growth (SK-MEL-2 melanoma) does the source give for OC(CNC1CCCC1)Cn1c2ccccc2c2ccccc21 (configuration not stated) here?
**A.** 48.9%

**Q.** What about the growth (SN12C renal) of the same compound?
**A.** 50.7%

**Q.** What about the growth (UO-31 renal) of the same compound?
**A.** 12.3%

**Q.** What about the growth (TK-10 renal) of the same compound?
**A.** 29.2%

**Q.** What about the growth (ACHN renal) of the same compound?
**A.** 15.1%

**Q.** And the growth (CAKI-1 renal)?
**A.** 31.8%

**Q.** What about the growth (A498 renal) of the same compound?
**A.** 58%

**Q.** And the growth (CCRF-CEM leukemia)?
**A.** 4.28% (active)

**Q.** And the growth (MOLT-4 leukemia)?
**A.** -13.9% (active)

**Q.** And the growth (SR leukemia)?
**A.** -32.5% (active)

**Q.** And the growth (RPMI-8226 leukemia)?
**A.** 1.44% (active)

**Q.** And the growth (OVCAR-8 ovarian)?
**A.** 24.2%

**Q.** What about the growth (OVCAR-5 ovarian) of the same compound?
**A.** 103%

**Q.** And the growth (OVCAR-4 ovarian)?
**A.** 36.2%

**Q.** And the growth (SK-OV-3 ovarian)?
**A.** 59.7%

**Q.** And the growth (IGROV1 ovarian)?
**A.** 30.9%

**Q.** And the growth (OVCAR-3 ovarian)?
**A.** 36.4%

**Q.** What about the growth (HS 578T breast) of the same compound?
**A.** 63.6%

**Q.** What about the growth (NCI/ADR-RES ovarian) of the same compound?
**A.** 15.1%

**Q.** What does the source list for COc1cccc2c1C(=O)c1c(O)c3c(c(O)c1C2=O)C[C@@](O)(C(=O)COC(=O)c1cccnc1)C[C@@H]3OC1CC(N)C(O)C(C)O1 (some centres not stated)?
**A.** growth (SK-MEL-2 melanoma): -71.1% (active); growth (SN12C renal): 6.29% (active); growth (UO-31 renal): -40.4% (active); growth (TK-10 renal): -9.29% (active); growth (ACHN renal): -7.12% (active); growth (CAKI-1 renal): -40.7% (active); growth (A498 renal): -56.6% (active); growth (CCRF-CEM leukemia): 0.652% (active); growth (MOLT-4 leukemia): -24.8% (active); growth (SR leukemia): 3.07% (active); growth (RPMI-8226 leukemia): -29% (active); growth (OVCAR-8 ovarian): -15.8% (active); growth (OVCAR-5 ovarian): 6.95% (active); growth (OVCAR-4 ovarian): 0.907% (active); growth (SK-OV-3 ovarian): 22.5%; growth (IGROV1 ovarian): -12.4% (active); growth (OVCAR-3 ovarian): -9.51% (active); growth (HS 578T breast): -12.8% (active); growth (NCI/ADR-RES ovarian): 57%

**Q.** What does the source list for CCOc1cc(Br)c(C(C)NC(=O)c2cccc(OC)c2)cc1OCC (configuration not stated)?
**A.** growth (SK-MEL-2 melanoma): 80.9%; growth (SN12C renal): 78.8%; growth (UO-31 renal): 54.7%; growth (TK-10 renal): 77.8%; growth (ACHN renal): 95.7%; growth (CAKI-1 renal): 81.6%; growth (A498 renal): 54%; growth (CCRF-CEM leukemia): 53.7%; growth (MOLT-4 leukemia): 49.3%; growth (SR leukemia): 3.32% (active); growth (RPMI-8226 leukemia): 36.3%; growth (OVCAR-8 ovarian): 84.3%; growth (OVCAR-5 ovarian): 88.7%; growth (OVCAR-4 ovarian): 64.5%; growth (SK-OV-3 ovarian): 96%; growth (IGROV1 ovarian): 73.8%; growth (OVCAR-3 ovarian): 74.8%; growth (HS 578T breast): 75.5%; growth (NCI/ADR-RES ovarian): 94.4%
